In the library only some 2.4% were active in any assay of this set; here they are far more common.
Prx2 Sm inh: blocks S. mansoni peroxiredoxin 2 enzymatic activity; S. mansoni Prx2 activity coupled to TGR/GSH (TGR is thioredoxin glutathione reductase), NADPH fluorescence loss, qHTS; Potency, µM; 65,000 compounds, 0.07% hits; AID 448
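Coupled assay in which S. mansoni TGR passes NADPH reducing equivalents via glutathione to Prx2, which reduces H2O2. Compounds were preincubated 15 min at room temperature with 25 nM TGR/50 nM Prx2 mix. Kinetic NADPH fluorescence loss (ex 365/em 450 nm) was monitored.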
AmpC inh no det: blocks E. coli AmpC beta-lactamase in absence of detergent. Potency, µM (doses to about 28.7 µM), inactives show top-dose activity change, negative = inhibition. 71,000 compounds, 1.8% hits. AmpC nitrocefin hydrolysis, absorbance 480 nm, no detergent. P00811; further: % of control where 0% means no effect
Target sequence (P00811 whole entry, looked up): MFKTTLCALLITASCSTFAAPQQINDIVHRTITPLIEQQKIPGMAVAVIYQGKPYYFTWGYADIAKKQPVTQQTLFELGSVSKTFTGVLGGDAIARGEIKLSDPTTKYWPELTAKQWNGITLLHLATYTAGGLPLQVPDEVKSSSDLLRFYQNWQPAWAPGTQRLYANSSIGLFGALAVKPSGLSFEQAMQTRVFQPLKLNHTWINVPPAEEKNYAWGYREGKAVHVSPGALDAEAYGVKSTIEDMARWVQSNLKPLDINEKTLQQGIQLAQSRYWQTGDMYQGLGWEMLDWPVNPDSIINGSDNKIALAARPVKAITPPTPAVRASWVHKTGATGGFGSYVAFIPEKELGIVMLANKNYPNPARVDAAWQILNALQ
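AmpC in 20 mM phosphate buffer pH 7.0 was preincubated 15 min at room temperature with compounds. Nitrocefin (800 uM stock) was then added and hydrolysis followed at 480 nm every 20 s for 4 min.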
LT uptake inh: inhibitors of anthrax lethal toxin internalization. Cells, anthrax lethal toxin internalization, FRET ratio (460/530). 70,000 compounds, 0.67% hits. Potency, µM (titrated, usually from 40 µM), for the others: at the top dose activity change, negative = inhibition, actives largely listed as inhibitors. AID 912; further: on the % scale 0 is the no-effect control and ±100 the full control effect; nearly all actives have a fitted effect of over 50% in size
AmpC det inh: inhibitors of E. coli AmpC beta-lactamase with detergent. P00811. purified AmpC, nitrocefin hydrolysis with detergent. Potency, µM (highest dose often 28.7 µM), for inactives: at the highest dose activity change, negative = inhibition. 71,000 compounds, 0.09% hits; active means well fitted curve in the direction sought with a large enough effect; inconclusive means small, poorly fitted or top-dose-only effect; further: on the % scale 0 is the no-effect control and ±100 the full control effect
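E. coli AmpC (5.3 nM) in 20 mM phosphate pH 7.0 with 0.01% Triton X-100, preincubated 15 min RT with compound; nitrocefin (2 uL of 800 uM stock) hydrolysis followed by 480 nm absorbance every 20 s over 4 min.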
The depositor's hits bear a star; [ ] = another dose, or the depositor's remark. Unless noted, the call rests on the fitted dose curve. Potency means the concentration at half of the fitted maximal effect.

Screening COCCCNC(=O)c1cc2c(=O)n(C)c3ccccc3c2n1C returned Prx2 Sm inh >57, AmpC inh no det 4µM*[single pt active], LT uptake inh 13% and AmpC det inh 9%.
`NC=O` gave AmpC inh no det -10%, LT uptake inh 4% and AmpC det inh 9%.
`CCn1c(=O)c2cc(C(=O)N3CCOCC3)sc2c2ccccc21` gave Prx2 Sm inh >57, AmpC inh no det 4µM*[single pt active], LT uptake inh -16% and AmpC det inh 14%.
For CCOC(=O)C1CCN(c2c(NCCCN3CCN(Cc4ccccc4)CC3)c(=O)c2=O)CC1 the results were Prx2 Sm inh >57, AmpC inh no det 19%, LT uptake inh 3% and AmpC det inh 10%.
`c1ccc(Cn2nnnc2C(c2ccccc2)N2CCN(c3nc4ccccc4s3)CC2)cc1` (stereo not given) gave Prx2 Sm inh >57, AmpC inh no det 2%, LT uptake inh -9% and AmpC det inh 25%.
`COC(=O)NC(/C=C/c1ccco1)[C@@]1(C(=O)OC)CCCC1=O` (stereo not given in full) gave LT uptake inh -7%[8 µM].
Screening CCC(C)[C@@H](NC(=O)OC(C)(C)C)c1nnc(S(=O)(=O)Cc2cccc(C)c2)o1 (stereo not given in full) returned Prx2 Sm inh >57, AmpC inh no det 7.9µM*, LT uptake inh inconclusive and AmpC det inh 4µM*.
Screening CCOC(=O)C(C(=O)OCC)c1cc(Br)c2noc3c2c1C(=O)c1ccccc1-3 returned Prx2 Sm inh 0.53*, AmpC inh no det -4%, LT uptake inh inconclusive and AmpC det inh 3%.
`CC1CCN(C(=O)CSc2nnc(Cn3c(=O)sc4ccccc43)n2C)CC1` gave Prx2 Sm inh >57, AmpC inh no det inconclusive, LT uptake inh 2% and AmpC det inh 16%.
`CN(C)c1ccc(/C=C2/C(=O)Nc3ccccc32)cc1` gave Prx2 Sm inh >57, AmpC inh no det 19%, LT uptake inh 13µM* and AmpC det inh 0%.
`Cc1nc2ccc(S(=O)(=O)NC(C(=O)Nc3nccs3)C(C)C)cc2s1` (stereo not given) gave Prx2 Sm inh >57, AmpC inh no det 4µM*[single pt active], LT uptake inh -11% and AmpC det inh 9%.
N#CC1=C2SCN(c3ccccc3)CN2C(=O)CC1c1cccs1 (stereo not given) was read as Prx2 Sm inh >57, AmpC inh no det -6%, LT uptake inh -13% and AmpC det inh -5%.
`Cc1oc(-c2ccccc2F)nc1CS(=O)CC(=O)NCc1cccs1` (stereo not given) gave Prx2 Sm inh >57, AmpC inh no det 4µM*[single pt active], LT uptake inh 0% and AmpC det inh 10%.
O=C(CCN1C(=O)C2C3C=CC(C3)C2C1=O)Nc1nccs1 (stereo not given) was read as Prx2 Sm inh >57, AmpC inh no det -2%, LT uptake inh -1% and AmpC det inh -5%.
Screening C=C1C/C(=C\C)C(=O)O[C@@H]2CCN3CC=C(COC(=O)[C@]1(C)O)[C@H]23 returned Prx2 Sm inh >57, AmpC inh no det -5% and AmpC det inh -3%.
For COc1ccc(CNC(=O)c2nnn(Cc3ccc(OC)cc3)c2N)cc1 the results were Prx2 Sm inh >57, AmpC inh no det 2.5µM*[single pt active], LT uptake inh -8% and AmpC det inh 12%.
For Cc1noc(C)c1S(=O)(=O)N(CC(=O)Nc1ccc2c(c1)OCO2)c1ccc(C(C)C)cc1 the results were Prx2 Sm inh >57, AmpC inh no det -1%, LT uptake inh inconclusive and AmpC det inh 4%.
For O=C(c1cccc(F)c1)N1CCC2(CCCN(C(c3ccccc3)c3ccccc3)C2)CC1 the results were Prx2 Sm inh >57, AmpC inh no det 32%, LT uptake inh -2% and AmpC det inh -6%.
For COCCCNC(=O)CN1C(=O)CSc2ncccc21 the results were Prx2 Sm inh >57, AmpC inh no det -4%, LT uptake inh 4% and AmpC det inh 5%.
For COCCn1c(=O)cnc2cnc(Oc3ccccc3)nc21 the results were Prx2 Sm inh >57, AmpC inh no det 6%, LT uptake inh -2% and AmpC det inh -3%.
CC1CCN(CC(C)OC(=O)c2ccc3c(c2)OCCO3)CC1 (stereo not given) was read as Prx2 Sm inh >57, AmpC inh no det 4µM*[single pt active], LT uptake inh -7% and AmpC det inh 27%.
O=C(CSCc1ccc(Cl)cc1)c1ccco1 was read as Prx2 Sm inh >57, AmpC inh no det 10µM*[single pt active], LT uptake inh -20% and AmpC det inh 17%.
`CCCCN1C(=O)c2ccccc2C1C(=O)NC1CCCC1` (stereo not given) gave Prx2 Sm inh >57, AmpC inh no det -1%, LT uptake inh 4% and AmpC det inh -2%.
O=C(O)[C@H]([C@H]1NCCS1)N1C(=O)c2ccccc2C1=O was read as Prx2 Sm inh >57, AmpC inh no det -5%[5.75 µM], LT uptake inh -2%[8 µM] and AmpC det inh -4%[5.75 µM].
`CCc1ccc(N2CC34C=CC(O3)C(C(=O)OC(C)C)C4C2=O)cc1` (stereo not given) gave Prx2 Sm inh >57, AmpC inh no det 3.2µM*[single pt active], LT uptake inh 17% and AmpC det inh 6%.
COc1ccc(NC(=O)N2c3ccccc3CC2C)cc1OC (stereo not given) was read as Prx2 Sm inh >57, AmpC inh no det 19%, LT uptake inh 4% and AmpC det inh -6%.
O=c1c(-c2nc3ccccc3o2)c2oc3ccccc3n2c2ccccc12 was read as Prx2 Sm inh >57, AmpC inh no det 48%, LT uptake inh 13µM* and AmpC det inh -5%.
Screening CC(C)CO/N=C1/C[C@@H](O)[C@@H](O)[C@@H]2[C@@H]3C(=O)N(C4CCCCC4)C(=O)[C@H]3CC[C@@H]12 returned LT uptake inh 3%[8 µM].
`CN(C)c1oc(-c2ccccc2Cl)nc1C#N` gave AmpC inh no det 1%, LT uptake inh 1% and AmpC det inh -6%.
Screening COc1ccc2[nH]cc(CCNc3ncncc3-c3ccccc3C)c2c1 returned Prx2 Sm inh >57, AmpC inh no det 11%, LT uptake inh 10µM* and AmpC det inh -4%.
Screening CCOC(=O)c1ccc(NC(=O)Nc2ccc(S(N)(=O)=O)cc2)cc1 returned Prx2 Sm inh >57, AmpC inh no det -20% and AmpC det inh -4%.
`CCN1CCCC1CNC(=O)c1cc2c(C)nc3ccccc3c2o1` (stereo not given) gave Prx2 Sm inh >57, AmpC inh no det -9%, LT uptake inh inconclusive and AmpC det inh -2%.
C[C@@H]1[C@H]2C=C[C@@H]1[C@@H](c1c3ccc(=O)c(O)c-3oc3c(O)c(O)ccc13)[C@@H]2C(=O)O was read as Prx2 Sm inh >57, AmpC inh no det 2.5µM*, LT uptake inh inconclusive and AmpC det inh 2µM*.

Screening data as filed in PubChem.
